F-actin modifier – alters cytoskeleton assembly in HUVEC cells; HUVEC TNFa F-actin phalloidin imaging, high content; inhibition, % at 2 µM; hit rate 0.18% among 91,000; AID 836;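 active = inhibition above the batch mean plus 3 SD and confirmed as a hit by visual image inspection, cut at about 30% in these data, passing the limit was not always enough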
ERa SRC1 inh – blocks coactivator binding to human estrogen receptor alpha | TR-FRET ER-alpha LBD / SRC-1 peptide, estradiol-bound | inhibition, % at 25.6 µM | P03372 | hit rate 1.7% among 86,000; in the data active = inhibition above about 50%;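 also: 0% = receptor plus peptide control and 100% = peptide only without receptor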
Target sequence (P03372 whole entry, looked up, the tested form may be a part): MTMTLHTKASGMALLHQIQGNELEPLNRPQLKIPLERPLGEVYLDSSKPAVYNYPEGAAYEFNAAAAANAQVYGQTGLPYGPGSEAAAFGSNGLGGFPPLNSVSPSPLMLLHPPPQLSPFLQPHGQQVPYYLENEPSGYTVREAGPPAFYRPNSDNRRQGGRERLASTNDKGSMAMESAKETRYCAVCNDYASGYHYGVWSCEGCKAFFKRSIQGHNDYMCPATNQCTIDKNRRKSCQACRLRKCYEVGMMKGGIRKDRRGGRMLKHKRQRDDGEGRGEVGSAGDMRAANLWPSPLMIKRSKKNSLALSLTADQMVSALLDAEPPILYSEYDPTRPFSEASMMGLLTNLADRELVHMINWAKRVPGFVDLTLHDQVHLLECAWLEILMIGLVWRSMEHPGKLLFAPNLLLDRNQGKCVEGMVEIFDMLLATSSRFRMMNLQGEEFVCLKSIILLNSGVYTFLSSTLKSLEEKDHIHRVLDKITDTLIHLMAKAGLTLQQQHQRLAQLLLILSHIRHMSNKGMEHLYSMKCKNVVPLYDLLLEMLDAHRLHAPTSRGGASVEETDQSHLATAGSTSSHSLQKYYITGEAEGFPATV
ERb coact inh – blocks coactivator binding to human estrogen receptor beta; Q92731; TR-FRET ER-beta LBD / SRC1-Cy5 peptide binding; receptor agonist-loaded with 1 µM estradiol; inhibition, % at 25.6 µM; hit rate 1.3% among 86,000; AID 633;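 active = compounds whose percent inhibition of the receptor-coactivator binding signal exceeds about 50% in the single-dose screen, limit read from the data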;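 also: 0% = receptor plus peptide wells without compound and 100% = peptide-only wells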
E-sel TNF inh – TNF alpha driven E-selectin expression inhibition; inhibition, % at 2 µM; hit rate 0.71% among 120,000; AID 1246; HUVEC TNFa-induced E-selectin immunofluorescence, high content;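 active = inhibition above the batch mean plus 3 SD, and confirmed as a hit on visual image review, cut at about 43% in these data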;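 also: 0% = TNF-stimulated DMSO wells and 100% = unstimulated control wells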
ERa coact pot – ER-alpha (human) coactivator binding potentiation. AID 639. TR-FRET ERalpha-LBD/SRC-Cy5 coactivator binding, 2 h; 100 = basal binding, no effect. hit rate 1.3% among 86,000. coactivator binding (% of control), % at 25.6 µM; in the data active = activity above about 200%;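 also: binding measured in presence of low estradiol as agonist stimulus; 0% = peptide alone without receptor and 100% = receptor with peptide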
Calb biofilm kill – kills Candida albicans biofilms; C. albicans biofilm + clotrimazole, Alamar Blue; inhibition, % at 6 µM; hit rate 0.14% among 85,000; AID 834;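 active = inhibition above 20%; inactive = inhibition below 20%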;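 also: preformed 24 hr biofilms exposed to compound for 48 hr; 0% = biofilm without compound and 100% = blank killed by clotrimazole plus chlorhexidine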
Active calls of the source: *; . = no result given; + = active, no number; [ ] = dose if it differs, or a comment. Compounds with a hit are over-represented: about 2.9% of the library has one in this group of screens.

SMILES	F-actin modifier	ERa SRC1 inh	ERb coact inh	E-sel TNF inh	ERa coact pot	Calb biofilm kill
CCn1c2ccccc2c2nc3ccccc3nc21	-13.9	-1.8	0.3	-24.4	94.0	4.3
O=Cc1ccccc1OCCOc1ccc([N+](=O)[O-])cc1	.	.	.	-13.4	.	.
COc1cccc(CNc2ccc(F)c(Cl)c2)c1	-1.7	0.9	-3.8	100.0*	84.9	4.3
Cc1ccc(NC(=O)c2ccc3c(c2)OCCO3)cc1S(=O)(=O)Nc1cccc(Cl)c1	.	.	.	4.3	.	.
O=C(Cc1cccs1)Nc1nnc(Cc2ccccc2)s1	-12.5	96.3*[fluorescence artefact?]	91.3*	-15.6	35.9	1.3
O=C(O)Cc1ccc(NC(=O)C2CC=CCC2C(=O)O)cc1 (stereo not given)	-15.2	-18.3	-21.3	10.2	233.9*	5.5
CCCC(C)C(=O)NCc1ccccc1OC (stereo not given)	8.8	-7.3	10.8	-13.1	102.7	4.0
N#Cc1ccc(OCC(=O)N/N=C(\CCC(=O)O)c2cccs2)cc1	.	.	.	18.5	.	.
O=C(CCn1c(=O)c2sccc2n(CC(=O)NCc2ccco2)c1=O)NCc1ccccc1	-7.7	3.0	2.8	34.8	107.5	-2.0
O=[N+]([O-])c1ccc(O)c(/C=N/Nc2ccc(Cl)nn2)c1	24.8	.	.	100.0*	.	.
CC(=O)c1coc2ccc(OCCN3CCCCC3)cc12	-22.1	-2.8	-8.7	.	139.5	6.6
Cc1ccccc1CN1CCNC(=O)C1CC(=O)O (stereo not given)	.	-8.1	-12.8	-22.5	114.4	28.3*
FC(F)(F)c1cccc(-c2ccn3ncnc3n2)c1	.	.	.	-5.5	.	.
COCCCNC(=S)N1CCN(c2ccc([N+](=O)[O-])cc2)CC1	.	.	.	64.7*	.	.
O=C(NCCN1CCOCC1)c1cc(Sc2ccccc2Cl)nc2ccccc12	.	.	.	-1.8	.	.
CC(c1ccco1)N(C(=O)C12CC3CC(CC(C3)C1)C2)c1ccccn1 (stereo not given)	2.9	-3.3	1.6	99.7*	100.8	-2.9
COc1ccccc1-c1cc2nc(C)c(CCC(=O)NCc3ccco3)c(C)n2n1	.	4.1	-7.9	-15.5	108.2	9.1
CCCCc1c(C)nn(-c2nnc3c4ccccc4n(CC)c3n2)c1C	0.0	51.9*[fluorescence artefact?]	30.8	2.3	141.5	11.0
COc1ccccc1CC1(C)NC(=O)N(CC(=O)N2CC(C)OC(C)C2)C1=O (stereo not given)	2.9	14.3	-4.5	87.2*	114.9	6.7
CCCc1cc2c(=O)c(-c3ccccn3)coc2cc1OC	-75.4	9.0	6.6	16.0	+[fluorescence artefact?]	3.5
Cc1ccc(N=C2SC(C(=O)Nc3ccc(OC(F)(F)F)cc3)C(N)=C2C(=O)Nc2c(C)cc(C)cc2C)cc1 (stereo not given)	.	.	.	-3.2	.	.
Oc1c(Cl)cc(Cl)cc1Sc1cc(Cl)cc(Cl)c1O	.	96.8*	93.0*	.	10.1	7.6
COc1cc(OC)cc(-c2nnc(SCc3c(F)cccc3Cl)o2)c1	-7.5	-9.2	-13.4	.	119.4	8.1
CCC(Oc1ccc2c(c1)C(=O)CC(C)(C)O2)C(=O)NCCN1CCCCCC1 (stereo not given)	3.7	16.4	1.2	-18.1	111.7	7.2
O=C(C1CC1)N1CCc2cc(Br)cc(S(=O)(=O)NCCCN3CCCC3)c21	.	10.9	8.5	66.2*	89.8	6.9
SMILES	F-actin modifier	ERa SRC1 inh	ERb coact inh	E-sel TNF inh	ERa coact pot	Calb biofilm kill
CCC(Sc1nc2c(c(=O)n1CC)SC(C)C2)C(=O)OC (stereo not given)	-16.5	7.0	-9.2	65.4*	110.0	8.8
O=C(N/N=C\c1c(O)ccc2ccccc12)c1ccc(Cn2cccn2)o1	.	.	.	0.2	.	.
COCCn1c(C)cc(C(=O)CSc2nc(C)nc3sc4c(c23)CCC4)c1C	-15.3	-6.2	6.8	6.3	369.9*[fluorescence artefact?]	.
Cc1ccc(NC(=O)CN2C(=O)S/C(=C/c3ccc(-c4cc(C(=O)O)ccc4C)o3)C2=O)cc1C	0.5	66.1*	72.6*	.	237.1*[fluorescence artefact?]	2.5
CCOc1ccc(C(C)=O)cc1COc1ccc(-n2cnnn2)cc1	.	55.5*[fluorescence artefact?]	22.6	-35.9	52.6	6.2
Cc1cc(C)cc(-n2nnnc2SCC(=O)Nc2cccc(NC(=O)c3ccco3)c2)c1	-28.7	-21.8	-22.2	.	108.5	9.7
O=C(OCn1ncc(Br)c(Br)c1=O)c1ccc(F)cc1	-6.7	0.4	9.7	89.8*	90.1	-4.2
CC(C)NC(=O)/C(=C/c1cn(-c2ccccc2)nc1-c1cccc([N+](=O)[O-])c1)NC(=O)c1ccccc1	.	.	.	0.9	.	.
CC1CN(C(=O)CN2C(=O)NC3(CCCCCC3)C2=O)CC(C)O1 (stereo not given)	14.2	-13.4	-21.3	3.8	113.2	-1.1
COCCn1c(C)cc(C(=O)CSc2nncn2-c2ccccc2)c1C	-44.0	-0.5	8.0	4.9	94.2	7.7
CCOC(=O)c1ccc(NC(=O)N2CCc3ccccc32)cc1	10.7	13.5	4.2	.	241.0*[fluorescence artefact?]	3.8
O=S1(=O)N=C(Nc2ccc(N3CCOCC3)cc2)c2ccccc21	12.2	-24.9	51.0*[fluorescence artefact?]	-8.7	80.1	2.9
COc1cc2c3nnc(-c4ccc(F)cc4)c-3cn(Cc3cccc(F)c3)c2cc1OC	.	.	.	-43.2	.	.
CCOc1ccc(C2C=C(c3ccc(C)cc3)Nc3ncnn32)cc1 (stereo not given)	0.1	9.5	0.5	-5.6	86.6	8.1
CCn1c(SCC(=O)Nc2cc(C)on2)nnc1-c1ccccc1	37.1*	-9.0	-8.9	17.4	103.0	6.8
COC(=O)c1ccc2c(c1)NC(=O)C1CCCN21 (stereo not given)	.	80.6*[fluorescence artefact?]	21.8	.	35.3	7.9
COc1ccccc1C/C(N)=N/OC(=O)/C=C/c1ccccc1	.	.	.	-7.1	.	.
Cc1cc(-c2ccc(N3C(=O)CCC3=O)c(C)c2)ccc1N1C(=O)CCC1=O	4.4	-7.2	62.6*	.	106.5	6.8
O=C(CN(C(=O)CSc1nc2ccccc2o1)c1ccccc1F)NC1CCCCC1	.	.	.	-9.2	.	.
Cc1ccc(NC(=S)NCc2ccc(S(N)(=O)=O)cc2)cc1Cl	.	.	.	-55.5	.	.
COc1cc2cc(C(c3nnnn3C3CCCC3)N3CCc4ccccc43)c(=O)[nH]c2cc1OC (stereo not given)	57.2	50.1*	33.4	-40.8	215.6*[fluorescence artefact?]	4.2
CC(=O)c1sc(NC(=O)c2ccco2)nc1-c1ccccc1	-11.9	-0.5	-5.4	-7.4	101.5	1.2
Cc1ccc(S(=O)(=O)N2CCC(C(=O)N/N=C/c3ccncc3)CC2)cc1	.	.	.	-3.7	.	.
COc1ccccc1NC(=O)COC(=O)c1ccccc1C(=O)N1CCN(c2ccccc2)CC1	.	.	.	48.8	.	.
CCOC(=O)N1CCC(NC(=O)Cn2ncc3c4ccccc4n(C)c3c2=O)CC1	-13.3	0.7	-9.9	7.7	135.7	10.2
CCC1=NNc2cccc3c(OC)ccc1c23	17.1	99.1*[fluorescence artefact?]	100.5*[fluorescence artefact?]	-11.1	-2.3	1.2
